Laboratory results reported in PubChem BioAssay (NCI).
This is part of a sample that, as a whole, favours compounds with a hit. Of some 83,000 tested, about 20% had one in any assay.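 In brief: 96-well plates, 48 h treatment, single concentration, percent growth endpoint.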 A number with no mark means an inactive call. Activity calls are given as the source filed them. How the source made its calls: active means growth percent below 10; inactive means the rest.

Test system: SF-295 CNS
Assay: NCI-60 one-dose screen, 48 h (100 = growth as untreated, 0 = no growth, -100 = all killed)
Details: 10 µM unless noted

| SMILES | growth [%] |
| --- | --- |
| O=C1NN(c2ccccc2)C(c2ccc(Cl)cc2)N2CCC[C@H]12 (some centres undefined) | 101 |
| Nc1ccccc1NS(=O)(=O)c1ccc(Cl)cc1 | 101 |
| CCCCCCN1C(=O)CN=C1Nc1ccc2cc3ccc(NC4=NCC(=O)N4CCCCCC)cc3nc2c1 | 82.7 |
| Nc1n[nH]c2cccc(C#Cc3cccc(NC(=O)c4cc(N5CCOCC5)cc(C(F)(F)F)c4)c3)c12 | 69.1 |
| Cc1cnc(SCc2ccc(Cl)cc2Cl)nc1Nc1ccc(Cl)c(Cl)c1 | 92.8 |

Test system: SF-539 CNS
Assay: as above
Details: 10 µM unless noted

| SMILES | growth |
| --- | --- |
| COc1ccc(/C=C/C(=O)/C=C(/C=C/c2ccc(OC)c(OC)c2)OB(F)F)cc1OC | 28.8% |
| COc1cc(/C=C/C(=O)/C=C/c2cc3ccc(Cl)cc3[nH]c2=O)ccc1O | 105% |
| CCCCn1c(=O)c(/C=C/C(=O)/C=C/c2cc3ccccc3n(CCCC)c2=O)cc2ccccc21 | -7.12% (active) |
| COc1ccc(-c2nc(C#N)c(NCC(c3ccco3)N3CCCC3)o2)cc1 (centres undefined) | 23.7% |
| N#C/C(=C/c1ccc(O)c([N+](=O)[O-])c1)c1nc(-c2ccc([N+](=O)[O-])cc2)cs1 | 47.2% |
| C=C1C(=O)O[C@H]2[C@H]1CC/C(COC(=O)CCCCC(=O)OC/C1=C/CC[C@@]3(C)O[C@H]3[C@H]3OC(=O)C(=C)[C@@H]3CC1)=C\CC[C@@]1(C)O[C@@H]21 | 46.5% |
| CCOC(=O)c1c(C(F)(F)F)n([O-])c2ccc(Cl)cc2[n+]1=O | -96.1% (active) |
| COc1ccc(-c2nc(C#N)c(NCC(c3ccc(Cl)cc3)N3CCCCC3)o2)cc1 (centres undefined) | 101% |
| O=CN1N=C(c2ccc(Cl)cc2)CC1c1cccc(Nc2ccnc3cc(C(F)(F)F)ccc23)c1 (centres undefined) | 78.7% |
| O=C(CCCCCCCCC(=O)Nc1cccc(C2=NCCN2)c1)Nc1cccc(C2=NCCN2)c1 | 108% |
| CCOC(=O)C1CCN(S(=O)(=O)/N=C2/NC(=O)NC2=C(Cl)Cl)CC1 | -4.27% (active) |
| S=c1ssnc1-c1cc2ccccc2o1 | 102% |
| NS(=O)(=O)c1ccc(C2C3=C(CCCC3=O)OC3=C2C(=O)c2ccccc2C3=O)cc1 (centres undefined) | -88.5% (active) |
| C=C1C(=O)O[C@H]2[C@H]1CCC(/C=N/c1ncc(Br)cc1N)=C\CC[C@@]1(C)O[C@@H]21 | 25.8% |
| C#Cc1ccccc1NC(=O)c1sc2nc3c(cc2c1N)CCCCC3 | 101% |
| NS(=O)(=O)c1ccc(-n2nc(-c3ccccc3)ccc2=O)cc1 | 95.3% |
| COc1ccc(-c2nnc(N3CCN(C(=O)CN4CCN(c5ccc(OC)cc5)CC4)CC3)nc2-c2ccc(OC)cc2)cc1 | 32% |
| N#Cc1ccc(Oc2ccc3ccc(=O)oc3c2)cc1 | 101% |
| CC1CCCN(CCCCCOc2ccc3oc4ccccc4c(=O)c3c2)C1 (centres undefined) | 77.2% |
| CS(=O)(=O)O[C@@H]1C(=O)N(c2cc3c4ccccc4ccc3c3ccccc23)[C@H]1c1ccc(F)cn1 | 15.7% |
| C=C1C(=O)O[C@H]2[C@H]1CC/C(C=Nc1c(N)cc(F)cc1Br)=C\CC[C@@]1(C)O[C@@H]21 | 86.9% |
| Cc1ccc(SC2c3ccc(C)cc3Oc3nc(N)c(C#N)c(N)c32)cc1 (centres undefined) | 90.5% |
| O=C(Nc1nccs1)c1noc2ccccc12 | 95.6% |
| C=C(C)[C@@H]1CC[C@]2(C(=O)OCCCC[P+](c3ccccc3)(c3ccccc3)c3ccccc3)CC[C@]3(C)[C@H](CC[C@@H]4[C@@]5(C)CC[C@H](OC(=O)C(Cl)Cl)C(C)(C)[C@@H]5CC[C@]43C)[C@@H]12 | -44.2% (active) |
| Cc1cc2ccccc2c[n+]1CC(=O)c1ccc(-c2ccccc2)cc1 | 75.5% |
| O=C1Nc2ccc(Cl)cc2/C1=N/c1nc(-c2ccc(F)cc2)cs1 | 48.6% |
| COc1cc(/C=N/Nc2nc(-c3ccc(F)cc3)c(C#N)c(N3CCOCC3)n2)ccc1O | 93.7% |
| C=C(C)[C@@H]1CC[C@]2(C(=O)N=C=S)CC[C@]3(C)[C@H](CC[C@@H]4[C@@]5(C)CCC(=O)C(C)(C)[C@@H]5CC[C@]43C)[C@@H]12 | 31.8% |
| CC1(C)[C@@H](O)CC[C@]2(C)[C@H]3CC[C@@H]4[C@H]5[C@H](c6cn(-c7ccccc7)nn6)CC[C@]5(CO)CC[C@@]4(C)[C@]3(C)CC[C@@H]12 | 92.6% |
